This is an account of results in article PMC4336329 (PLoS ONE, 2015).

The campaign covered roughly 310,000 compounds. About 14,000 (4.5%) showed an effect of 50% or more. Effects have a minus sign here. The entries come from a sample that favours strong results as a whole.
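Also: peak tail current of the secondary pulse compared with the same well before compound.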

Chain of human ether-à-go-go-related gene (hERG) potassium channel (Q12809 whole entry, looked up): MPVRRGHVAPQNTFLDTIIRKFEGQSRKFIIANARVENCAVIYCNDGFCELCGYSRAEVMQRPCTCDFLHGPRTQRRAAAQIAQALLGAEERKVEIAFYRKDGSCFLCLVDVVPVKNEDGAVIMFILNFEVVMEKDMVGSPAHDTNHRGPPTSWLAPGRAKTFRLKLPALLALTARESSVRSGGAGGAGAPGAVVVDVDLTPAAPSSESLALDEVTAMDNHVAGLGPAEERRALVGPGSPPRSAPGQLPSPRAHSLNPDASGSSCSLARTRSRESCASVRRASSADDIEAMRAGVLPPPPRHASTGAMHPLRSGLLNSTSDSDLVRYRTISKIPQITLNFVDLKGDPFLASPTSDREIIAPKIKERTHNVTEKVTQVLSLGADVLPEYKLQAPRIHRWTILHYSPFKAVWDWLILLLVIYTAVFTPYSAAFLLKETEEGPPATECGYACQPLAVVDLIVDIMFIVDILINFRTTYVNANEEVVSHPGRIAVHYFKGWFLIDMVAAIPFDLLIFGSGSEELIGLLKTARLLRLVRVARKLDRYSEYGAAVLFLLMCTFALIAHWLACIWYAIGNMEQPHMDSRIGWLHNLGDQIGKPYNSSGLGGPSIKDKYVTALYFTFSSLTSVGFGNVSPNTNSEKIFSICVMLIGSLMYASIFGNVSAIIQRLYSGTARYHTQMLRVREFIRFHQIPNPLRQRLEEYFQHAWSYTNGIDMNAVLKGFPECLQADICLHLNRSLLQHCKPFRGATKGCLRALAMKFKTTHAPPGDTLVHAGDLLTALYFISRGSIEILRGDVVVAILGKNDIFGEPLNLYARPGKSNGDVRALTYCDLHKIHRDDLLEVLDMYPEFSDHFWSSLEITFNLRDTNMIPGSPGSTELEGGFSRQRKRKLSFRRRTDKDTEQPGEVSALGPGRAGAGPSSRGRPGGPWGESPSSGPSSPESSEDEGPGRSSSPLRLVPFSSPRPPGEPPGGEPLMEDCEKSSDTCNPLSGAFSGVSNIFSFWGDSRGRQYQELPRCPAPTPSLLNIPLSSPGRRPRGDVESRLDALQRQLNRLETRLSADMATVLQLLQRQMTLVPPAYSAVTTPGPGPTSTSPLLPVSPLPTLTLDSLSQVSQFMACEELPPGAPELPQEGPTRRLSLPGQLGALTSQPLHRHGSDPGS

This assay addresses human ether-à-go-go-related gene (hERG) potassium channel (human, UniProt Q12809). Nature of the assay: primary screen, population patch clamp on CHO cells stably expressing hERG; higher = less effect of the substance.
As to `CNC(=O)c1ccccc1Sc1ccccc1CO`, the “hERG current change (%, negative = inhibition) at 10uM” value amounted to 27.9%.
The value for `CC(C)N1CC(C(=O)Nc2ccc(Br)c(Cl)c2)CC1=O` (centres unmarked) was -2.34%.
The value for `O=c1oc2ccccc2c(Cl)c1CN1CCCCC1` was 24.1%.
Consider `CCOc1ccccc1N(C(=O)c1ccccc1Cl)C1=NC(C)(C)CS1`, for which the “hERG current change (%, negative = inhibition) at 10uM” value is reported as -2.51%.
As to `CCOC(=O)C1CCN(S(=O)(=O)c2c(C)[nH]c(=O)[nH]c2=O)CC1`, the “hERG current change (%, negative = inhibition) at 10uM” value is -0.439%.
For `CC1(C)OC2CC3C4CC(F)C5=CC(=O)C=CC5(C)C4(F)C(O)CC3(C)C2(C(=O)CO)O1` (centres unmarked), the “hERG current change (%, negative = inhibition) at 10uM” value was -7.01%.
For `O=C(N/N=C/c1cccnc1)C1CC1(c1ccccc1)c1ccccc1` (centres unmarked), the “hERG current change (%, negative = inhibition) at 10uM” value was -55.6%.
`CC(=O)Nc1ccc(OCC(O)CN2CCN(c3ccc(F)cc3)CC2)cc1` (centres unmarked): the “hERG current change (%, negative = inhibition) at 10uM” value is given as -23.4%.
Take `COCCN=c1scc(-c2ccccc2)n1/N=C/c1c[nH]c2ccccc12`: the “hERG current change (%, negative = inhibition) at 10uM” value is 18.7%.
The value for `CCOc1cc(N2CCOCC2)c(OCC)cc1NC(=O)CN1C(=O)NC(Cc2ccccc2)C1=O` (centres unmarked) was -25.5%.
With `CCC(CC)COC(=O)C(C#N)c1nc2ccccc2nc1N1CCN(CC)CC1` (centres unmarked), the “hERG current change (%, negative = inhibition) at 10uM” value is given as -72.7%.
For `Cc1c(NC(=O)/C(C#N)=C/c2ccc(-c3cccc(Cl)c3)o2)c(=O)n(-c2ccccc2)n1C`, the “hERG current change (%, negative = inhibition) at 10uM” value is listed as -24.5%.
As to `COc1ccccc1N1CCN(CC(=O)Nc2ccc(CN3CCCCC3)cc2)CC1.Cl`, the “hERG current change (%, negative = inhibition) at 10uM” value is -11.5%.
On to `COc1cccc(C2c3[nH]c4ccccc4c3CCN2Cc2cnn(C)c2)c1` (centres unmarked), for which the “hERG current change (%, negative = inhibition) at 10uM” value is -69.6%.
Then `Cc1ccc(Cn2nnnc2CN2CCC(O)(c3ccc(F)cc3)CC2)cc1`, with -7.64%; and `Cn1ccnc1C(O)c1cc(C(C)(C)C)c(O)c(C(C)(C)C)c1` (centres unmarked), with -37.3%; and `O=C(CCC(=O)N1CCN(C(=O)c2ccco2)CC1)c1ccc(F)cc1`, with -66.7%.
The value for `O=C(CN1CCN(c2ccc(C(F)(F)F)cn2)CC1)Nc1ccc2c(c1)OCO2` was -14%; that for `FC(F)(F)c1ccc(C2[C@H]3CN(CC4CCCCC4)[C@H](c4ccccc4)C34CC2(c2cccnc2)C4)cc1` (some centres unmarked) was 0.391%.
For the molecule `CCCNC(=O)N1CCC(c2nc3ccccc3s2)CC1`, the “hERG current change (%, negative = inhibition) at 10uM” value came out at -16.8%.
Regarding `CCOC(=O)COc1ccc(S(=O)(=O)N2CCN(c3ccc(OC)cc3)CC2)cc1`, the “hERG current change (%, negative = inhibition) at 10uM” value amounted to 0.759%.
The value for `O=C(NCc1ccc2c(c1)OCO2)c1ccc(CS(=O)(=O)c2cccc(C(F)(F)F)c2)o1` was -24.2%; that for `CCN1CCN(CC(=O)Nc2sc3c(c2C#N)CCC(C)C3)CC1` (centres unmarked) was -51.7%; that for `Cl.Clc1ccc(CN2C3=NCCCN3c3ccccc32)cc1` was -75.1%.
Then `COc1ccc(-n2cnnc2SCC(=O)Nc2cccc(S(=O)(=O)N3CCCCC3)c2)cc1`, with -18.5%.
Turning to `Cl.O=C(CCN1CCC(c2ccccc2)C1)c1ccc2c(c1)OCCO2` (centres unmarked), the “hERG current change (%, negative = inhibition) at 10uM” value is -56%.
Turning to `Cc1ccc2nc(SCC(=O)Nc3ccc4c(c3)OCCO4)[nH]c2c1`, the “hERG current change (%, negative = inhibition) at 10uM” value was 4.73%.
Turning to `Cc1ccccc1-c1nc(CS(=O)CC(=O)NCCN2CCN(Cc3ccccc3)CC2)c(C)o1` (centres unmarked), the “hERG current change (%, negative = inhibition) at 10uM” value is listed as -58.7%.
`O=C(C1CCN(S(=O)(=O)c2cnc[nH]2)CC1)N1CCN(Cc2ccc3c(c2)OCO3)CC1`: the “hERG current change (%, negative = inhibition) at 10uM” value is on record as 0.674%.
On to `COc1cccc(CN2CCN(C(=O)c3cc(-c4cccnc4)nc4ccc(C)cc34)CC2)c1`, for which the “hERG current change (%, negative = inhibition) at 10uM” value came out at -12.7%.
In the case of `Cn1c(SCC(=O)Nc2ccc(F)cc2)nc2c(c1=O)SCC2`, the “hERG current change (%, negative = inhibition) at 10uM” value is recorded as -6.44%.
`O=C(c1cc(-c2ccccc2Cl)nc2ccccc12)N1CCC1`: the “hERG current change (%, negative = inhibition) at 10uM” value is reported as -12.4%.
For the molecule `COC(=O)c1cccc(Cn2cc([N+](=O)[O-])cn2)c1`, the “hERG current change (%, negative = inhibition) at 10uM” value is recorded as 8.41%.
For `Fc1ccc(C2CC(c3ccccc3)n3ncnc3N2)cc1` (centres unmarked), the “hERG current change (%, negative = inhibition) at 10uM” value is -29.3%.
For `Cc1ccccc1-c1nc(CN2CCC(C(=O)NCCCN3CCCC(C)C3)CC2)c(C)o1` (centres unmarked), the “hERG current change (%, negative = inhibition) at 10uM” value was 28.6%.
The value for `O=C(NN1C(=O)c2ccccc2C1=O)c1ccncc1` was 10.4%; that for `Cc1nc2c3ccccc3nc(NNC(=O)CCC(=O)N3CCN(c4ccccc4)CC3)n2n1` was -28.5%.
The value for `COC(=O)CSc1nnc(C)c(=O)[nH]1` was 2%; that for `Cc1nc2ncnn2c(N2CCN(C(=O)c3cccc(F)c3)CC2)c1C` was -49.3%; that for `CCOc1ccc(N=C(/C(C(=O)C(=O)N2CCOCC2)=C(\O)c2ccccc2)c2ccccc2)cc1` was 27.7%.
Take `O=C(NCCN1CCOCC1)c1cc(-c2ccccc2Cl)nc2ccccc12`: the “hERG current change (%, negative = inhibition) at 10uM” value is -15%.
Consider `Cl.N=c1sccn1CC(=O)N1N=C(c2ccc(Cl)cc2)CC1c1ccco1` (centres unmarked), for which the “hERG current change (%, negative = inhibition) at 10uM” value is listed as -79.5%.
Then `Cc1c(C=O)n(C)n(-c2ccccc2)c1=O`, with 11.5%; and `CC1CN(C(=O)c2ccc(-c3cccc(C(F)(F)F)c3)o2)CC(C)O1` (centres unmarked), with -43.7%.
As for `O=C(NCC(=O)N(c1ccc(F)cc1)C(C(=O)NC1CCCC1)c1cccnc1)c1cccs1` (centres unmarked), the “hERG current change (%, negative = inhibition) at 10uM” value amounted to 7.21%.
On to `Cc1ccc2c(c1)C(c1ccccc1)N(C(=O)c1ccc(Br)o1)CC(=O)N2` (centres unmarked), for which the “hERG current change (%, negative = inhibition) at 10uM” value was -56.9%.
For `O=C(CCCN1C(=O)c2ccccc2C1=O)N1CCC(c2ccccc2)C1` (centres unmarked), the “hERG current change (%, negative = inhibition) at 10uM” value is on record as -58.6%.
Then `CC(C)(C)c1csc(NC(=O)c2cccs2)n1`, with -16.3%; and `COc1ccc(N2CCN(C(CNC(=O)c3cccc(Cl)c3)c3cccnc3)CC2)cc1` (centres unmarked), with -38.7%; and `COc1ccc2nc(NC(=O)CS(=O)(=O)Cc3ccccc3)sc2c1`, with 23.2%.
On to `Cc1ccc(-c2noc(CCC(=O)Nc3ccc4c(c3)OCO4)n2)cc1`, for which the “hERG current change (%, negative = inhibition) at 10uM” value is on record as 3.68%.
Then `Cn1c(CCNC(=O)c2ccco2)nc2cc(NC(=O)c3ccco3)ccc21`, with -14.4%; and `CCn1c(=N)c(C(=O)NCCCOC)cc2c(=O)n3cccc(C)c3nc21`, with -61.4%; and `CCN(Cc1ccccc1)S(=O)(=O)c1ccc(C(=O)N(CCCN(C)C)c2nc3cc(OC)ccc3s2)cc1.Cl`, with -58.3%.
In the case of `CC(C)CC(=O)Nc1ccc2c(c1)nc(CCN1CCCCC1)n2C`, the “hERG current change (%, negative = inhibition) at 10uM” value is recorded as -9.9%.
For `CCC(C)NC(=S)Nc1ccc(C(=O)OC)cc1` (centres unmarked), the “hERG current change (%, negative = inhibition) at 10uM” value is on record as 15%.
For `O=C1CC(C(F)(F)C(F)(F)C(F)(F)F)=Nc2ccccc2N1`, the “hERG current change (%, negative = inhibition) at 10uM” value is recorded as -15.1%.
In the case of `CCOC(=O)c1c(NC(=O)CSc2nc3ccccc3o2)sc(C)c1C`, the “hERG current change (%, negative = inhibition) at 10uM” value is given as 19.4%.
`CCOc1ccc(S(=O)(=O)NCc2ccccc2)cc1C(N)=O`: the “hERG current change (%, negative = inhibition) at 10uM” value stood at 18.9%.
With `Cc1ccc(N(C)S(=O)(=O)c2cccc(C(=O)NCC(c3ccco3)N3CCCC3)c2)cc1` (centres unmarked), the “hERG current change (%, negative = inhibition) at 10uM” value was -62.5%.
Then `COc1ccc(CNCCC(c2ccc(OC(C)C)cc2)C(C)C)cc1OC` (centres unmarked), with -74.5%; and `CCOC(=O)c1ccc(N=c2sc(C(=O)OC)cc(=O)n2Cc2ccco2)cc1`, with 13.7%; and `Cc1ccc(CN2[C@@H](CC(C)C)COCCS2(=O)=O)cc1`, with -2.46%.
On to `COc1ccc(CNc2nc3nc(-c4ccccc4)cc(=O)n3[nH]2)cc1OC`, for which the “hERG current change (%, negative = inhibition) at 10uM” value worked out at -13.1%.
The value for `CC(C)OC(=O)c1c2c(n3ccccc13)C(=O)c1ccccc1C2=O` was 5.73%; that for `C/C(Cn1nc([N+](=O)[O-])cc1C)=N\NC(=O)COc1ccc(Cl)cc1Cl` was -66.3%.
Regarding `N#Cc1ccc(C(=O)N2CCN(S(=O)(=O)c3ccc(Cl)s3)CC2)cc1`, the “hERG current change (%, negative = inhibition) at 10uM” value came to -49.9%.
For `CCOC(=O)[C@@H]1[C@H]2COc3cc(OC)ccc3[C@@H]2N2C(=O)N(c3cccc(C)c3)C(=O)[C@@]12C`, the “hERG current change (%, negative = inhibition) at 10uM” value came out at -5.14%.
Turning to `CCN(C(=O)C1CCCN1S(=O)(=O)c1ccc2c(c1)n(C)c(=O)c(=O)n2C)c1ccccc1` (centres unmarked), the “hERG current change (%, negative = inhibition) at 10uM” value is recorded as -3.32%.
Regarding `CC(C)(C)NC(=O)NC(=O)CSc1nnc2ccccn12`, the “hERG current change (%, negative = inhibition) at 10uM” value is on record as -2.98%.
Then `NC(=O)c1ccc(NC(=O)CCN2C(=O)c3ccccc3C2=O)cc1`, with 16%; and `COC(=O)c1ccc(S(=O)(=O)N2CCC(c3nc4ccccc4o3)CC2)cc1`, with 1.99%; and `Cc1ccc2nc(Br)c3c(c2c1)OC(CBr)C3` (centres unmarked), with -33.6%.
Take `Cl.OCCN1CCN(CC(O)COc2ccc(Cl)cc2)CC1` (centres unmarked): the “hERG current change (%, negative = inhibition) at 10uM” value is -20.6%.
As for `O=C(CC1C(=O)NCCN1Cc1ccc(F)cc1)NCCN1CCCc2ccccc21` (centres unmarked), the “hERG current change (%, negative = inhibition) at 10uM” value is -66.1%.
On to `CCCC(=O)c1ccc(N2CCCC2)c(F)c1`, for which the “hERG current change (%, negative = inhibition) at 10uM” value is given as 6.96%.
For the molecule `O=C(NCCCn1ccnc1)c1cc(-c2ccccc2)on1`, the “hERG current change (%, negative = inhibition) at 10uM” value turned out to be -16.3%.
On to `COc1ccc(OC)c2nc(-c3ccc4c(c3)OCO4)ccc12`, for which the “hERG current change (%, negative = inhibition) at 10uM” value is 10.4%.
Then `Cc1ccc[n+](Cc2ccc([N+](=O)[O-])cc2)c1.[Br-]`, with 27.1%; and `Cn1ccc(C(=O)NC(=S)N2CCSCC2)n1`, with 9.2%.
Take `O=C(O)C1Cn2c(nc3c(c2=O)C2(CCCC2)Cc2ccccc2-3)S1` (centres unmarked): the “hERG current change (%, negative = inhibition) at 10uM” value was determined as 17.3%.
`O=C(OCc1cc(=O)n2cc(Br)ccc2n1)C1COc2ccccc2O1` (centres unmarked): the “hERG current change (%, negative = inhibition) at 10uM” value is given as -15.5%.
For `Cc1cc(C)c(C)c(S(=O)(=O)NCc2ccc(C(=O)N3CCOCC3)cc2)c1C`, the “hERG current change (%, negative = inhibition) at 10uM” value is recorded as -4.97%.
